NS1 function inh: influenza NS1 inhibition; Potency, µM (series often up to 46.1 µM); actives 0.4% (n = 270,000); calls by dose curve; note: actives are rising curves; nearly all actives have a fitted effect of over 50% in size
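Recovery from NS1-induced slow growth read by OD600 in budding yeast switched to galactose assay medium (pH 6.0, -URA) at 1:100 dilution. Compound 23 nl per well; the matching strain lacking NS1 serves as control.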
Pf growth 48h: P. falciparum growth inhibition at 48 hours (one generation); P. falciparum luciferase growth in erythrocytes, 48 h; Potency, µM (series often up to 28.7 µM), most hits filed as inhibitors; actives 5.9% (n = 310,000); AID 504832
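Parasite viability was followed by luminescence of a genomically integrated firefly luciferase. Cultures held 0.1% parasitemia at 2% hematocrit (final), incubated under 5% CO2 at 37 C.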
Pf growth 96h: P. falciparum growth inhibition at 96 hour, primary screen for plastid delayed-death inhibitors; Potency, µM (highest dose often 28.7 µM), most hits filed as inhibitors; AID 504834; actives 6.9% (n = 320,000); P. falciparum luciferase reporter growth, 96 h
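Parasite growth measured via integrated firefly luciferase reporter in P. falciparum. Infected erythrocytes at 2% hematocrit, 0.05% parasitemia final were treated 96 hours at 37 C under 5% CO2, and luminescence was read.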
AMA1 RON2 block: AMA1-RON2 (P. falciparum) interaction inhibition | AID 720542 | AlphaScreen AMA1-biotinylated RON2 peptide binding | Potency, µM (doses to about 58.2 µM), actives largely listed as inhibitors | actives 0.2% (n = 360,000); note: nearly all actives have a fitted effect of over 45% in size
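AMA1 (3D7) with his tag at 25 nM final met compounds first, then biotinylated RON2 peptide at 25 nM; detection used donor plus acceptor beads, 10 µg/mL apiece, read by AlphaScreen after 30 min at room temperature.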
Sm TGR block: inhibitors of Schistosoma mansoni thioredoxin glutathione reductase. actives 3% (n = 360,000). Potency, µM (top dose mostly 114 µM), most hits filed as inhibitors. Q962Y6. purified TGR, DTNB reduction, TNB absorbance 405 nm. AID 485364; note: nearly all actives have a fitted effect of over 60% in size
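First, TGR (20 nM dispensed) and NADPH were mixed with compound. Second, a 15 min room-temperature incubation followed. Third, further NADPH and then DTNB were added to start the reaction. Finally, TNB absorbance was monitored kinetically.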
Numbers stand for hits; – = inactive; ? = inconclusive; · = no result shown; ! = not active in a repeat; [ ] = remark or other dose. Compounds with a hit are over-represented: about 11% of the library has one in this group of screens. Unless noted, calls come from the whole dose curve; as a rule, active = well fitted curve in the direction sought with a large enough effect; inconclusive = small, poorly fitted or top-dose-only effect, or another doubt; inactive = no such curve, though single readings can be large; an effect the other way counts as inactive or inconclusive.

SMILES | NS1 function inh | Pf growth 48h | Pf growth 96h | AMA1 RON2 block | Sm TGR block
CCCCN1C(=O)C(CC(=O)NCCCN(C)C)CC(C(=O)N(C)C)=C1C (stereo not given) | · | · | · | – | ·
CC(C)(C)N1OC2CC1c1nc3ccccc3n1C2 (stereo not given) | – | – | – | – | –
CN1CCc2c(C#N)c(N3CCCCC3)nc(NCc3ccccc3)c2C1 | – | ? | 2.3µM | – | –
N#CCCn1c(SCC(=O)NCc2ccco2)nc2ccccc21 | – | · | – | – | 40µM
CCC(C)c1ccccc1NC(=O)CN(CC)CC(=O)Nc1ccc2c(c1)OCCO2 (stereo not given) | · | · | · | – | ·
Cc1ccc(C)c(N2CCN(C(=O)Cn3cnc4sc(C)c(S(=O)(=O)N5CCN(c6ncccn6)CC5)c4c3=O)CC2)c1 | · | · | · | · | –
CN1CCN(C2=Nc3ccccc3Sc3ccc(Cl)cc32)CC1 | · | ? | – | · | ·
CN(C(=O)c1ccc(NC(=O)Cc2ccc(NC(=O)C3CCCN(C(=O)C4CCCC4)C3)cc2)cc1)C1CC1 (stereo not given) | · | ? | 12µM | – | –
CC(OC(=O)c1nc(Cl)ccc1Cl)C(=O)c1ccccc1 (stereo not given) | · | – | – | – | –
CCOC(=O)c1cccc(NC(=O)c2cc3c(=O)n(Cc4cccnc4)ccc3nc2C)c1 | · | · | · | · | –
O=C(C[C@@H]1C/C=C\C[C@@H](NC(=O)OCC2c3ccccc3-c3ccccc32)C(=O)OCCNC1=O)N[C@@H](CO)Cc1ccccc1 | · | · | · | – | ·
O=C(Nc1ccc(-c2nc3c(ccc4ccccc43)o2)cc1)c1ccco1 | – | · | 1.9µM | – | –
Cc1cc(Cl)c(S(=O)(=O)N2CCN(c3ccc(F)cc3)CC2)cc1OCC(=O)NC1CCCCC1 | – | · | 6.57µM | – | –
COc1ccc(N2CCN(C(=S)Nc3ccc(F)cc3)CC2)cc1 | – | – | 15µM | – | –
O=C(Nc1ccccc1C(F)(F)F)N1CCOc2ccc(Cl)cc21 | · | · | · | · | –
COc1cc(S(=O)(=O)N(Cc2cccc(OC)c2OC)CC2CCCO2)ccc1-n1cnnn1 (stereo not given) | – | ? | ? | – | –
COc1ccc(C(=O)CC(=O)C(=O)Nc2ccc(C)cc2Cl)cc1 | – | · | – | – | ?
COc1ccc(CNC(=O)C(c2cccs2)N(Cc2ccco2)C(=O)Cc2cccs2)cc1 (stereo not given) | – | 13µM | – | – | 28µM
COc1ccc(CC(=O)N(Cc2ccccc2)c2ccccc2)cc1S(=O)(=O)N1CCOCC1 | – | ? | ? | – | –
CCC(C)NC(=O)CSc1n[nH]c(-c2cc(Cl)ccc2OC)n1 (stereo not given) | · | – | – | – | –
COc1ccc(C2N(C(=O)CN3CCCC3)CCCN2S(=O)(=O)c2ccccc2)cc1 (stereo not given) | ? | 5.2µM | ? | – | –
Cc1cccc(-c2noc(-c3ccc4c(c3)OCO4)n2)c1 | – | – | – | – | –
O=S(=O)(c1cccc(-c2csc(N/N=C/c3ccco3)n2)c1)N1CCOCC1 | – | – | – | – | –
CN(C(=O)CO/N=C/c1ccc(Cl)cc1)c1ccccc1 | – | ? | ? | – | –
COc1ccccc1CCC(=O)OCC(=O)Nc1cccc(S(=O)(=O)N2CCOCC2)c1 | · | – | – | – | –
SMILES | NS1 function inh | Pf growth 48h | Pf growth 96h | AMA1 RON2 block | Sm TGR block
CN1CCN(C(=O)c2ccc3c(c2)N(Cc2cccc(Cl)c2)C(=O)c2ccccc2S3(=O)=O)CC1 | – | ? | 12µM | – | –
Fc1ccccc1CSc1nc2ncc(Br)cc2[nH]1 | – | · | 13µM | – | –
Cc1c(Cl)cccc1NC(=O)Cn1c(CCC(=O)O)ccc1-c1ccccc1 | – | – | – | – | ?
CC(=O)Nc1ccc(-c2csc(NNC(=O)c3ccc(C)cc3)n2)cc1 | – | – | – | – | ·
COc1ccc(S(=O)(=O)N2Cc3ccccc3CC2C(=O)Nc2ccc(O)cc2)cc1OC (stereo not given) | – | ? | 3.7µM | – | –
C=CCNC(=S)Nc1cccc([N+](=O)[O-])c1 | – | – | – | – | 31.6µM
COc1ccnc(Oc2ccccc2)c1C#N | – | – | – | – | –
O=C(O)CCc1ccc(-c2cccs2)n1NC(=O)c1ccc(Cl)cc1 | ? | – | – | – | 50µM
COc1ccc(N(C(=O)c2cnccn2)C(C(=O)NC2CCCCC2)c2cc(OC)c(OC)c(OC)c2)cc1 (stereo not given) | – | ? | – | – | –
Fc1cccc(NC(=S)NCc2cccnc2)c1 | – | – | 7.38µM | – | ?
CO[C@]1(NC(=O)[C@H](C(=O)O)c2ccc(O)cc2)C(=O)N2C(C(=O)O)=C(CSc3nnnn3C)CO[C@H]21 | · | – | – | · | ·
CCCn1c(SCC#N)nc2c(c1=O)C1(CCCC1)Cc1ccccc1-2 | – | – | 4.7µM | – | –
Cc1ccc(C)c(NC(=O)C2CCCN(S(=O)(=O)c3c(C)nn(C)c3C)C2)c1 (stereo not given) | – | – | 2.9µM | – | –
CC(=O)/C(=N/Nc1ccccc1[N+](=O)[O-])N1CCCc2ccccc21 | – | ? | ? | 8.91µM | –
Cc1cccc(/C=C2/C(=O)/C(=C/c3ccccc3C)C3CCC2N3C)c1 (stereo not given) | – | ? | ? | – | –
Cc1ccc(NC(=O)CSCC(=O)Nc2ccc(S(=O)(=O)N3CCCC3)cc2)cc1 | · | ? | – | – | –
COc1ccc(C(=O)CN2C(=O)N(c3cc(C)ccc3C)S(=O)(=O)c3ccccc32)cc1 | · | · | · | · | –
CCCCCCOC1(c2ccccc2)OC(=O)c2ccccc21 (stereo not given) | – | 10.4µM | 8.28µM | – | –
O=C(CCc1ccccc1Cl)Nc1cccc(S(=O)(=O)N2CCCC2)c1 | – | ? | ? | – | –
COc1ccc(NC(=O)CC2C(=O)N(C)C(=S)N2Cc2ccco2)cc1 (stereo not given) | – | – | – | – | –
Cc1c(-c2cccc(Cl)c2)nc2ccccc2c1C(=O)OC/C(O)=C(\C#N)c1nc2ccccc2[nH]1 | · | – | 10.4µM | – | –
CCCCc1nc2cc(C(=O)N3CCNC(=O)C3CC(=O)OC)ccc2o1 (stereo not given) | – | – | ? | – | –
COc1ccc(OC)c(NC(=O)CN2C(=O)c3ccccc3S2(=O)=O)c1 | – | – | – | – | –
O=C(Nc1ccccc1N1CCCCC1)c1ccc([N+](=O)[O-])o1 | · | 10µM | 8.3µM | ? | –
Cn1c(CC(=O)Nc2ccccc2)nnc1SCC(=O)NC1=NCCS1 | – | – | 2.6µM | – | –
SMILES | NS1 function inh | Pf growth 48h | Pf growth 96h | AMA1 RON2 block | Sm TGR block
CC[C@H]1OC(=O)[C@H](C)C(=O)[C@H](C)[C@@H](OC2O[C@H](C)C[C@H](N(C)C)[C@@H]2O)[C@@](C)(OC)C[C@@H](C)C(=O)[C@@H](C)C2N(CCCCn3cnc(-c4cccnc4)c3)C(=O)O[C@@]21C (stereo not given in full) | · | ? | 13µM | · | ·
N=c1c(C(=O)NCc2ccc3c(c2)OCO3)cc2c(=O)n3ccccc3nc2n1Cc1cccnc1 | – | 10.4µM | – | – | –
CC1CN(S(=O)(=O)c2cccc(C(=O)N(C)C3CCCCC3)c2)CC(C)O1 (stereo not given) | · | · | · | – | ·
COc1ccc(C2/C=C\CN(C(=O)Nc3ccccc3-c3ccccc3)CC(=O)N2Cc2ccc(F)cc2)cc1 (stereo not given) | ? | 13µM | 13µM | – | –
OCC[C@H]1C[C@H](O)[C@@H](O)[C@@]2(OCc3ccccc32)O1 | · | – | – | – | 44.7µM
CC(=O)OC1(C)CC(C)C(=O)C(C(O)CC2CC(=O)NC(=O)C2)C1 (stereo not given) | · | · | · | – | ·
COC(=O)Nc1ccc2c(c1)N(C(=O)CCN1CCN3CCCC3C1)c1ccccc1CC2 (stereo not given) | – | – | ? | – | –
CC(C)(C)c1csc(Sc2ccc([N+](=O)[O-])cn2)n1 | – | 13.1µM | ? | – | ?
CCn1c(SCC(=O)N/N=C/C=C\c2ccco2)nc2ccccc21 | – | – | – | – | 22.4µM
COC(=O)C1=C(c2ccc(OC)cc2)OC(=O)C1(C)C | – | – | ? | – | –

High-throughput results as filed in PubChem.
